Assay [1] has as its target MAP/microtubule affinity-regulating kinase 3 (Homo sapiens) (UniProt P27448). Conditions: at 1 µM.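 Further: reported values are averaged percent inhibition of MARK3.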
The target of assay [2] is T1, MAP/microtubule affinity-regulating kinase 4 (Homo sapiens) (UniProt Q96L34).
T1 sequence (whole entry): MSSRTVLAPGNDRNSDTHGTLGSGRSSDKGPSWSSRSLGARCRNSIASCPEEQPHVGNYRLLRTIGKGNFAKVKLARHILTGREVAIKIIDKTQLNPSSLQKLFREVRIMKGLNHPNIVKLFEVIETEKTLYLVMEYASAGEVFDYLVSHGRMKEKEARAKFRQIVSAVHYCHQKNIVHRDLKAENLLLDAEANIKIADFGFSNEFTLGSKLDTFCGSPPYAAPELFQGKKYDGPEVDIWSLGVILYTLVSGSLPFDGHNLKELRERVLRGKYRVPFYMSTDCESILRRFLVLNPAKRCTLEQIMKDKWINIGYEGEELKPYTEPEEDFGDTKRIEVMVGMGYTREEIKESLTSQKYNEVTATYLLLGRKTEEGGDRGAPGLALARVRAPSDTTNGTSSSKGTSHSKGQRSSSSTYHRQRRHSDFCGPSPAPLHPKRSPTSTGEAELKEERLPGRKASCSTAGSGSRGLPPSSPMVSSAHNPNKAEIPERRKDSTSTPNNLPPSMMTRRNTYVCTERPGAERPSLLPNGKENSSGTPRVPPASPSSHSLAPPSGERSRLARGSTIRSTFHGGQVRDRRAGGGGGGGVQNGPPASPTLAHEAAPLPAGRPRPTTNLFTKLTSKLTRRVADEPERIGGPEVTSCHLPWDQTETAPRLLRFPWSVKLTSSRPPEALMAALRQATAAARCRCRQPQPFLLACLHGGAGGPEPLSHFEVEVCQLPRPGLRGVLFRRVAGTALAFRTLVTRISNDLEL
Conditions: at 0.1 µM.

Assay [3] has as its target T1, MAP/microtubule affinity-regulating kinase 4 (Homo sapiens). The note with it: at 1 µM.
Assay [4] has as its target Maternal embryonic leucine zipper kinase (Homo sapiens) (UniProt Q14680). The note with it: at 0.1 µM.
Assay [5] shares this target. Conditions: at 1 µM.
Assay [6] concerns the target MAP kinase-interacting serine/threonine-protein kinase 1 (Homo sapiens) (UniProt Q9BUB5). The note with it: at 0.1 µM.
The target is the same in assay [7]. The note with it: at 1 µM.
The target in assay [8] is MAP kinase-interacting serine/threonine-protein kinase 2 (Homo sapiens) (UniProt Q9HBH9). The note with it: at 0.1 µM.
Sequence of MAP kinase-interacting serine/threonine-protein kinase 2 (Homo sapiens) (Q9HBH9 whole entry, looked up): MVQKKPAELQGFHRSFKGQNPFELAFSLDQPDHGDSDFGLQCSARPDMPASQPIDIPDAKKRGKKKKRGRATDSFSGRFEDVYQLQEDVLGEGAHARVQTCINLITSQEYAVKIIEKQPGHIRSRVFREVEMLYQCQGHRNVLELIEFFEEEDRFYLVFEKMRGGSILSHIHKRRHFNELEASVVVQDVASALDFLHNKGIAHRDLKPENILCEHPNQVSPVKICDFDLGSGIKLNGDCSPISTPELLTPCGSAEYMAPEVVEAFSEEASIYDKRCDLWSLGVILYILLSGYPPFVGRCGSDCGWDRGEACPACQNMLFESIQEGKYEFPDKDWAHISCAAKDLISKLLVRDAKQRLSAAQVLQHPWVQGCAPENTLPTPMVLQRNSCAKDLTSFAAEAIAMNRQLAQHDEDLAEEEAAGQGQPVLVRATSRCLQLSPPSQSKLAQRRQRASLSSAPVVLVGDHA
For assay [9] the target is unchanged. Conditions: at 1 µM.
Assay [10] addresses Serine/threonine-protein kinase MARK2 (Homo sapiens) (UniProt Q7KZI7). The note with it: at 0.1 µM.
The target is the same in assay [11]. Conditions: at 1 µM.
The target of assay [12] is PAS domain-containing serine/threonine-protein kinase (Homo sapiens) (UniProt Q96RG2). The note with it: at 0.1 µM.
Sequence of PAS domain-containing serine/threonine-protein kinase (Homo sapiens) (Q96RG2 whole entry, the tested form may be a part): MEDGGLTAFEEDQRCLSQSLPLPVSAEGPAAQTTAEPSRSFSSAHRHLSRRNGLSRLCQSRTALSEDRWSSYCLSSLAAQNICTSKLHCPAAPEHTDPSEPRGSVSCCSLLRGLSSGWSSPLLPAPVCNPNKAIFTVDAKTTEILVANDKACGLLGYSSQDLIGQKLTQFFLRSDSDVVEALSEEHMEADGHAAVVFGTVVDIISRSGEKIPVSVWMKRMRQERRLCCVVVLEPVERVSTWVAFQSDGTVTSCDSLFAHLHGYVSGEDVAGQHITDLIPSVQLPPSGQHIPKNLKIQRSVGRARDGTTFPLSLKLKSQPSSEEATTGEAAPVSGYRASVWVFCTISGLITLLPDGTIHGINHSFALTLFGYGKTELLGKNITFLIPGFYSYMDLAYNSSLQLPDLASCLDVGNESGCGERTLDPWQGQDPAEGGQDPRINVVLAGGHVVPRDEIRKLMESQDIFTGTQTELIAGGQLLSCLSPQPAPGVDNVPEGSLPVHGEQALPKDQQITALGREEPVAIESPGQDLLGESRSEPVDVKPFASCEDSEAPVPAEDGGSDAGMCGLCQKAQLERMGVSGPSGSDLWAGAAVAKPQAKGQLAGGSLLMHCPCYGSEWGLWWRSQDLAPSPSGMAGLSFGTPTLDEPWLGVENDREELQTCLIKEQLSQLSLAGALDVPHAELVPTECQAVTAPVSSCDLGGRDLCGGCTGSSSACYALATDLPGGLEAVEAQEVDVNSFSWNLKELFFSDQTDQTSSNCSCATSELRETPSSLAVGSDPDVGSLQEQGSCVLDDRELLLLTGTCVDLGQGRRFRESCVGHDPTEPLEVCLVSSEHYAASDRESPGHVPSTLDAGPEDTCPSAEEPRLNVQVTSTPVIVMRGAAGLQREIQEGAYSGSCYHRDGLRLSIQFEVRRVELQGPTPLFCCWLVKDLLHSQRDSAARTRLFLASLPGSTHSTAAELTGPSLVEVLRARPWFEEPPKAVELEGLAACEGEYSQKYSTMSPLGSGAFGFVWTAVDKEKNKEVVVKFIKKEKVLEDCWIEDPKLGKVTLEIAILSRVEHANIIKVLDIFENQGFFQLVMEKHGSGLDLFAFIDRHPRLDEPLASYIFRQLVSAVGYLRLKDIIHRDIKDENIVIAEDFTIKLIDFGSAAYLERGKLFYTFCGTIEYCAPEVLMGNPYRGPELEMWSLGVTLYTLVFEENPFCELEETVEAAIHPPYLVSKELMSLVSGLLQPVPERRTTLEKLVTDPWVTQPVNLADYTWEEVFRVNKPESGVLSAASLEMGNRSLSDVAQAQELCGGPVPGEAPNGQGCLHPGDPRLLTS
The target is the same in assay [13]. Conditions: at 1 µM.
Assay [14] addresses Phosphorylase b kinase gamma catalytic chain, skeletal muscle/heart isoform (Homo sapiens) (UniProt Q16816). Conditions: at 0.1 µM.
The target is the same in assay [15]. Conditions: at 1 µM.
The target in assay [16] is T2, Phosphorylase b kinase gamma catalytic chain, liver/testis isoform (Homo sapiens) (UniProt P15735).
T2 sequence (whole entry): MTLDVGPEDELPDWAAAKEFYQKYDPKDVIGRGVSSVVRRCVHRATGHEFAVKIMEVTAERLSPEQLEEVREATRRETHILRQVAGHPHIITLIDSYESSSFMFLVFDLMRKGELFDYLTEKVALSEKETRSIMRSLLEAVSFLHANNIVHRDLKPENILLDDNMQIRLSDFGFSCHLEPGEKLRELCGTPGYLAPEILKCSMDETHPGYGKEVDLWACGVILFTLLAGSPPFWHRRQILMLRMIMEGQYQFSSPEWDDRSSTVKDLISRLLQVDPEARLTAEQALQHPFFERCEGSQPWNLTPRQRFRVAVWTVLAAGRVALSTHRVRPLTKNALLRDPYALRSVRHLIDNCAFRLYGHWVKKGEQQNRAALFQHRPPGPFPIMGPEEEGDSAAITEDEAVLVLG
The note with it: at 0.1 µM.

Assay [17] has as its target T2, Phosphorylase b kinase gamma catalytic chain, liver/testis isoform (Homo sapiens). The note with it: at 1 µM.
In assay [18] the target is Serine/threonine-protein kinase pim-1 (Homo sapiens) (UniProt P11309). The note with it: at 0.1 µM.
Assay [19] has the same target. The note with it: at 1 µM.
For assay [20], the target named is Serine/threonine-protein kinase pim-2 (Homo sapiens) (UniProt Q9P1W9). The note with it: at 0.1 µM.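 Further: reported value is the mean percent inhibition of PIM2, measured in the GSK PKIS kinase inhibitor set screen.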

Sequence of Phosphorylase b kinase gamma catalytic chain, skeletal muscle/heart isoform (Homo sapiens) (Q16816 whole entry, looked up, canonical isoform): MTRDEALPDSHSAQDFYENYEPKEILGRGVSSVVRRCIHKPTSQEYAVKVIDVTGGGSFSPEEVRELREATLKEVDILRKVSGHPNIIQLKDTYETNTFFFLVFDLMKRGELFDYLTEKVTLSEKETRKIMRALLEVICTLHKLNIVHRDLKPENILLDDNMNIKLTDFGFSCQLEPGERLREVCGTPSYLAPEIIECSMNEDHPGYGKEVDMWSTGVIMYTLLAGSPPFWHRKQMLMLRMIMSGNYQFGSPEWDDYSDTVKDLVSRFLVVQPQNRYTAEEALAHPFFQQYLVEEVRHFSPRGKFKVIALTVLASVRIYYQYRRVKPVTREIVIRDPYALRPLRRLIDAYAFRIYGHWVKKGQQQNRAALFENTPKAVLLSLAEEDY
Sequence of MAP/microtubule affinity-regulating kinase 3 (Homo sapiens) (P27448 whole entry, looked up): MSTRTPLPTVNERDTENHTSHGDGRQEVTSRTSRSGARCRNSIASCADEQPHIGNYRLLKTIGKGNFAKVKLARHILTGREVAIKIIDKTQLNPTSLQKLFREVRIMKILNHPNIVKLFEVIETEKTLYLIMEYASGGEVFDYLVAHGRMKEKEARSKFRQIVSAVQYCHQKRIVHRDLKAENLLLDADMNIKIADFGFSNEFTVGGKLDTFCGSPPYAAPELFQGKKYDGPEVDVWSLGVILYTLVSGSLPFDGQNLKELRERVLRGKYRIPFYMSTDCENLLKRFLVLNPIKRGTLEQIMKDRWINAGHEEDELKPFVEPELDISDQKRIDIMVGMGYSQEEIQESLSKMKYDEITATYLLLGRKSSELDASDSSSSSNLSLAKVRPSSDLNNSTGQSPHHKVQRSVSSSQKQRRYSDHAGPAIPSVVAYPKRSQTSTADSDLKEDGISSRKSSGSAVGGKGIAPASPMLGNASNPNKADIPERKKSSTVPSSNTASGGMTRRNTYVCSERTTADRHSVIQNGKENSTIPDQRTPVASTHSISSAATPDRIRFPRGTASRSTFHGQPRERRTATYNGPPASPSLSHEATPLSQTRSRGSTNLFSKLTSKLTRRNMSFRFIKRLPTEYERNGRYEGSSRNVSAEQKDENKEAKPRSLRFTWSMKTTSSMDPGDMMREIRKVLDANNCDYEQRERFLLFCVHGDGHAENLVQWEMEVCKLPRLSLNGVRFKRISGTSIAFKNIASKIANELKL
Sequence of Maternal embryonic leucine zipper kinase (Homo sapiens) (Q14680 whole entry, looked up): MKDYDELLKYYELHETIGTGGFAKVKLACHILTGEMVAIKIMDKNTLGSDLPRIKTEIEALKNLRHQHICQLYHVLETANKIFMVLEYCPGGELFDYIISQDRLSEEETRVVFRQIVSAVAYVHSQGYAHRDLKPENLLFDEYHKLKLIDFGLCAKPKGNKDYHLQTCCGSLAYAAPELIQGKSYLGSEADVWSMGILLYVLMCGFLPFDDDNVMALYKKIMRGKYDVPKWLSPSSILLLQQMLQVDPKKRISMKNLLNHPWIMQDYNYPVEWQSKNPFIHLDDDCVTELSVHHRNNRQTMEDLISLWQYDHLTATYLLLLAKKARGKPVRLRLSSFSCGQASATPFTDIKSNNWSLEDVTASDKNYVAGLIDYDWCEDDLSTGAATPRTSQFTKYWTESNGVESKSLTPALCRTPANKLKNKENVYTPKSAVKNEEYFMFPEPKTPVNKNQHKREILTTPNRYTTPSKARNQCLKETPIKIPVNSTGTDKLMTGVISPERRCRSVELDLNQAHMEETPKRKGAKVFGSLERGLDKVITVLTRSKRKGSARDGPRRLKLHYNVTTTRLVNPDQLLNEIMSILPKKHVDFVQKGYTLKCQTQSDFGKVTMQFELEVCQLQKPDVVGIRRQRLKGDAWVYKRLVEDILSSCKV
Sequence of Serine/threonine-protein kinase MARK2 (Homo sapiens) (Q7KZI7 whole entry): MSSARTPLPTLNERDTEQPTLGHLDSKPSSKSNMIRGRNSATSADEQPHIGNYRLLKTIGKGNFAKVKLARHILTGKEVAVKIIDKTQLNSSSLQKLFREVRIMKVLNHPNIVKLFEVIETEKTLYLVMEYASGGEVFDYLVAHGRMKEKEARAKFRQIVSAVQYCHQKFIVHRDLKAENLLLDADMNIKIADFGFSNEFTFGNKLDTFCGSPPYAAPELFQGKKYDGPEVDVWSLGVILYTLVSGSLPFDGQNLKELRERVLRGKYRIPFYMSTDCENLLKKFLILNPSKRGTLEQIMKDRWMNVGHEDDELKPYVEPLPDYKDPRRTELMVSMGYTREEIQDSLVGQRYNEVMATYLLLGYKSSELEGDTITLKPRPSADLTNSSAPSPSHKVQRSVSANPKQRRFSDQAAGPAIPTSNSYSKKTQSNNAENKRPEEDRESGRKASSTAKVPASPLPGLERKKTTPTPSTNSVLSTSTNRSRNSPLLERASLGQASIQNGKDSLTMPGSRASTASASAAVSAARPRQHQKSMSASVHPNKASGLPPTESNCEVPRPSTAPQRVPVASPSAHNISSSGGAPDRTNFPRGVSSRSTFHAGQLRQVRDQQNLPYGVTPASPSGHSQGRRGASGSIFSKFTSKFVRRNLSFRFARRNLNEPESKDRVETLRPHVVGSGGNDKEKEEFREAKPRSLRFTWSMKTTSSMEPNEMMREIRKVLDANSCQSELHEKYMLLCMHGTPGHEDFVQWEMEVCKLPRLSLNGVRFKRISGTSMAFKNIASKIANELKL
Sequence of MAP kinase-interacting serine/threonine-protein kinase 1 (Homo sapiens) (Q9BUB5 whole entry, looked up): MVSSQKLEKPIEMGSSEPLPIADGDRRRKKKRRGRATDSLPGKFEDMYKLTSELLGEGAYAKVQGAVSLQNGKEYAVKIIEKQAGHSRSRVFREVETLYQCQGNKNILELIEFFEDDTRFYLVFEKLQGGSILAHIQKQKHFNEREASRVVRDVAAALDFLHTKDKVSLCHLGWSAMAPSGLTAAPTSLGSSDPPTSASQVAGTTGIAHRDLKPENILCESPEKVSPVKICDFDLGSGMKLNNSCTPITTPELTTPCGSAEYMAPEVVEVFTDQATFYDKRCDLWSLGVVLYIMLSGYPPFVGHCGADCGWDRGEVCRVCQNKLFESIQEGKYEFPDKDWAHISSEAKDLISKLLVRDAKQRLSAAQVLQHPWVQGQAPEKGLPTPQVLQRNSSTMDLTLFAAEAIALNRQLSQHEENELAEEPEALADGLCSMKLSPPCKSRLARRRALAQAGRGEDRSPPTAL

On to `N#Cc1c(NC(=O)c2ccccc2F)sc2c1CCCC2`, for which the inhibition in assay [1] is 3.09%; in assay [2] it was 1.13%; in assay [3], 3.48%; in assay [4], -3.26%; in assay [5], -2.77%; in assay [6], -0.78%. For the same compound, the inhibition is -0.18% in [7]; -0.06% in assay [8]; 2.26% in assay [9]; -0.36% in assay [10]; 3.45% in assay [11]; 1.88% in assay [12]. Moreover, the inhibition in assay [13] was 1.22%; in assay [14], 1.23%; in assay [15] it was 2.36%; in assay [16] it was -2.2%; in assay [17], -2.57%; in assay [18], 0.9%. Moreover, the inhibition in assay [19] worked out at 2.11%; in [20], 0.14%.

`Cc1ccc(NC(=O)CC2CC2)cc1-c1ccc(C(=O)NCC2CC2)cc1`: the inhibition is 1.71% in [1]; 1% in assay [2]; -0.01% in assay [3]; 4.17% in assay [4]; 2.02% in assay [5]; 2.59% in assay [6]. For the same compound, the inhibition in assay [7] was 7.07%; in assay [8] it was 1.63%; in assay [9] it was 5.54%; in assay [10] it was -1.05%; in assay [11], 0.03%; in [12], -0.28%. Also, the inhibition worked out at 0.77% in assay [13]; 3.12% in assay [14]; 5.93% in [15]; 4.45% in assay [16]; 4.9% in assay [17]; 1.51% in [18]. The values for the inhibition in assay [19] and in assay [20] were 0.73% and -0.33%, respectively.

Regarding `Cc1ccc(Nc2ccnc(Nc3cccc(C(N)=O)c3)n2)cc1O`, the inhibition in assay [1] is 12.5%; in [2] it was 1.68%; in assay [3], 6.22%; in assay [4], 2.96%; in assay [5], 7.7%; in assay [6], 2.87%. In addition, the inhibition turned out to be 13.4% in [7]; 2.08% in assay [8]; 16.7% in [9]; 0.4% in assay [10]; 3.99% in assay [11]; 0.66% in assay [12]. Moreover, the inhibition in assay [13] was 0.18%; in assay [14], 1.96%; in assay [15], 10.4%; in assay [16] it was 4.75%; in [17], 6.26%; in assay [18], 0.14%. Moreover, the inhibition in [19] is 1.49%; in [20], -4.07%.

On to `COc1ccc2ncnc(Nc3ccc(OCc4ccccc4)cc3)c2c1`, for which the inhibition in assay [1] was 3.15%; in assay [2] it was 0.07%; in assay [3], -0.37%; in assay [4], -0.28%; in assay [5], 2.03%; in [6], 2.24%. Moreover, the inhibition in assay [7] was 7.43%; in [8] it was 1.39%; in assay [9], 11.3%; in assay [10], 0.5%; in assay [11] it was 0.4%; in assay [12], -0.03%. Further, the inhibition was found to be 2.46% in assay [13]; 4.44% in assay [14]; 4.51% in assay [15]; 1.92% in assay [16]; 2.81% in assay [17]; 0.17% in assay [18]. Also, the inhibition in [19] is 0.4%; in assay [20] it was -0.18%.

With `COc1cccc(-n2ncc3c(N/N=C/c4ccc(C)cc4)ncnc32)c1`, the inhibition in assay [1] stood at 6.9%; in assay [2], 2.42%; in [3] it was 5.11%; in assay [4], 5.47%; in assay [5], 12.6%; in assay [6] it was 4.37%. The inhibition is 9.69% in assay [7]; 3.79% in assay [8]; 11.2% in assay [9]; 2.05% in assay [10]; 6.23% in assay [11]; -0.93% in assay [12]. For the same compound, the inhibition was found to be 0.57% in [13]; 2.43% in assay [14]; 10% in [15]; 5.73% in [16]; 5.98% in assay [17]; 1.21% in [18]. Besides, the inhibition is 3.51% in assay [19] and -0.44% in assay [20].

As for `Cc1ccc(O)cc1Nc1ccnc2ccc(S(C)(=O)=O)cc12`, the inhibition in [1] amounted to 4.85%; in [2], 2.23%; in assay [3], 1.71%; in assay [4] it was 4.23%; in [5] it was 9.23%; in [6], 3.85%. For the same compound, the inhibition in [7] is 12.2%; in assay [8], 1.97%; in assay [9] it was 9.18%; in assay [10], 2.65%; in [11], 1.93%; in [12], -0.05%. Further, the inhibition turned out to be 4.61% in assay [13]; 6.2% in assay [14]; 10% in assay [15]; 5.57% in assay [16]; 7.16% in assay [17]; 0.95% in [18]. In addition, the values for the inhibition in assay [19] and in [20] were 1.4% and 0.23%, respectively.

Broadly, the inhibition is the drop in the measured response relative to a control, in per cent.

These data come from ChEMBL document CHEMBL1961873, “Compounds: GSK PKIS; Assays: Nanosyn kinase panel” (2012).
